PubChem BioAssay AID1347426 (Functional Genomics Laboratory (NCATS/FGL), 2020)
Screen size: about 31,000 sequences; about 1,400 (4.5%) were called active.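 The calls were made as follows: active = median seed-adjusted z-score above 1 or below -1; inactive = the rest.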 Many of the other results were omitted from the sample, so actives are more common in it than they were.

assay: Novel Modifiers of Survival Motor Neuron (SMN) Protein: Gene Identification via Genome-wide siRNA Screen; settings: HEK293T SMN2-luciferase reporter, siRNA knockdown, 72 h; actives lie on both sides;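 also: luminescence tracks full-length SMN protein made from the SMN2 reporter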
Summary of the method: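 Luciferase signal, proportional to full-length SMN made from an SMN2 cDNA reporter in stable HEK293T cells, was read 72 h after siRNA reverse transfection. Values were expressed as MAD scores after non-targeting-control normalization and log10 conversion; seed analysis flagged off-targets.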

Sequence | median seed-adjusted z-score
CAUUCAUCUCAAUAAUUGATT against IL5RA | -0.357 (inactive)
GCCUCACAGGUGCAUCAUATT against TSC2 | 1.11 (active)
GCAUCGGGAAUAAAAUUUATT against LSM2 | -1.48 (active)
GCUGCGAGCUCGAAACUUUTT against SEC14L4 | -0.714 (inactive)
GGACAUUGGACUAACCCAATT against EFHB | 0.675 (inactive)
GAACAGUGUUUGUCAGCAUTT against ASAH2 | 0.615 (inactive)
GAAGGAUUUUGAGCCCGAATT against LETM1 | -0.491 (inactive)
UCAUCACAGCGGUACUGUATT against ITGAX | -0.0677 (inactive)
GGUCUAGCCUUACACCUCATT against RAB3GAP2 | 0.0583 (inactive)
GAUCUUGGAUGGAUUGCUATT against OCA2 | 0.457 (inactive)
UGGUGACUCUCAUUUCGCATT against BCAP31 | 0.277 (inactive)
GGAUAUCGCACUUCACUCATT against ELL | -0.497 (inactive)
GGUGAAGGUAGAUCAAAGATT against EIF2AK2 | 0.419 (inactive)
GGCAAUGCUUUACUAUGAATT against ABCG8 | -0.0233 (inactive)
CAAUCUCCGCAAAAAUGGATT against PCMT1 | 0.139 (inactive)
CUCCUGAGAUAAUAAUGAATT against RFC3 | 0.733 (inactive)
GUCACGCUAUGAGACCUCATT against E2F1 | -0.211 (inactive)
GACUAAAGAUUCAGAUAAATT against TRIM13 | 0.712 (inactive)
GAUCAUUGAGAACACGUAUTT against RNF121 | -0.53 (inactive)
GACCUGAUGUGGACCCAGATT against MIOX | 0.14 (inactive)
CCAGAAAGCUUCAUCCACATT against MC1R | -0.64 (inactive)
CAUUGGACAGUAUUACAAATT against UBE2U | -0.0545 (inactive)

Sequence | median seed-adjusted z-score
GCUCGAUCCCUGCAGAUUATT against LCOR | -0.0435 (inactive)
CAAGGUUGAUGGGCGUGUATT against HNRNPA3 | 0.915 (inactive)
CCCUUGUAGUGAAACGGAATT against CYP4F8 | 0.756 (inactive)
CAGAAUAUAUGACAGGAAATT against YY1 | 1.94 (active)
GCAUCGAAUUUGCAGAACATT against PNN | 1.29 (active)
UCUCUACAACAAAAUUUAATT against POLR2L | -1.19 (active)
GGACGCAGGUUUCUGUUUATT against CHRFAM7A | 0.115 (inactive)
GGCGAACAGUUCUACAUGUTT against IFT57 | -1.1 (active)
GCAUGUCCAAUGUUCCAUATT against ACAT1 | -0.848 (inactive)
GCCUUACCUGGAGAACUGATT against VPS26A | -1.55 (active)
CCCAGAAGAUUACCUUUGATT against NARG1L | 0.0121 (inactive)
CCAGGCAAAUAGUGAAGAATT against VAX1 | 0.937 (inactive)
GGUGCUGGAGUUAAUCUUATT against TP53I3 | 0.244 (inactive)
GGCUUAAUGUGGUGAUGUUTT against COL7A1 | 1.08 (active)
GCCUGGAUGCUAAUCAAGATT against S100A12 | 0.346 (inactive)
GGGCUGUGAUCUUGUCGAATT against AGMAT | -0.0269 (inactive)
GGACGACACGUUCUACCUGTT against ENDOG | -0.336 (inactive)
GGAACGAAGAGAACUAGAATT against OFD1 | 0 (inactive)
CACUGAUUUUGGAUGCUCUTT against HES1 | -0.262 (inactive)
GAGUGGACUGUGGAAGAUATT against RCOR1 | -1.13 (active)
GGAAUAUGCAUAUCAUGGATT against LNPEP | -0.386 (inactive)
GCAUCCUGUUUGUAAAUGATT against DLG4 | -0.498 (inactive)

Sequence | median seed-adjusted z-score
GUUUGCAUGUGACAAUGGATT against PPTC7 | 0.49 (inactive)
CGAAAGUCCUCACCAACAATT against TSHZ1 | 0.526 (inactive)
CAACAACCCUUAUCGUAAATT against POLQ | 0.203 (inactive)
GGAUGAUCGAGACCAGUUUTT against XPO4 | 0.616 (inactive)
UGCCCUUGGCUAUCCCUGATT against SLC30A3 | -1.26 (active)
GCAUUUCCCAAGACGUGGATT against ZFYVE28 | 0.0678 (inactive)
GAUCCAGAAGGGUAGUUAUTT against SERPINB2 | -0.0739 (inactive)
GUAUGCUCCCGAUCAAGUATT against APOBEC3A | 0.467 (inactive)
GGAAAGCAAUAAAAGUUAUTT against TAAR6 | -0.124 (inactive)
CGAGAAGAGGAUUAAAGGATT against HAND1 | 0.161 (inactive)
CAGUCCUACAGGUUCAUCATT against PIP5K1C | -0.13 (inactive)
CGUUCAGUCCGUCACCCAATT against GATAD2A | -0.715 (inactive)
GUCUUAGAAUGUGAACGUATT against CCNL1 | -1.26 (active)
CCAAAAUUGAAGUAAUAGATT against GTF2E2 | -1.32 (active)
CCAUUAAGAAUGCUAAUAUTT against ABCB10 | -0.1 (inactive)
GACCUAUGCAGUUCGAAAATT against SFRS1 | -1.66 (active)
CACUAAAUGUGACUCCUGATT against TTC5 | -0.296 (inactive)
UGAUUGCACGAACAGCAAATT against MED21 | -1.3 (active)
CGUUAUCUUCAUCACCUAUTT against ABCC10 | -1.56 (active)
GACCCUAAGCAGUAUAAGATT against CHSY3 | -0.113 (inactive)
CGUUCGACCUGAUCGCAAATT against ODZ2 | -0.0233 (inactive)
GGGCUAGAUCUGUAUCUUATT against TSC22D3 | 0.0129 (inactive)

Sequence | median seed-adjusted z-score
GCUGGUACCCGUCAACAAATT against ABCC10 | -1.56 (active)
CCCUCAGACUGUACGCAGATT against PGM5 | -0.0543 (inactive)
CGGCAAUUGUUGACGUGAATT against TXNDC11 | 0.642 (inactive)
CCACUGGAAUGGUACUUAUTT against UBR1 | -0.775 (inactive)
GGAUAAACCUAUGCAUACATT against CCNF | -0.435 (inactive)
GCUCGUAAACUAGCUAAUATT against RCOR3 | 0.0446 (inactive)
GGAUUAUUCCUACCUAAUUTT against CDYL2 | -0.379 (inactive)
CAAGGUUCUUGGUUGGGUATT against ZDHHC13 | -0.381 (inactive)
CCCUUACCCAAAACGAGAATT against CDK8 | -1.47 (active)
GAGCCUCUAUUAAUGGACATT against RASSF6 | -0.592 (inactive)
GGAUGAUGUGCGUAACAGATT against HAO1 | 0.421 (inactive)
CAUCCGAUCUGAUAGGUCUTT against EFEMP1 | 0.0157 (inactive)
CGAACGAUUUCCCAAGUUATT against NXF1 | -4.46 (active)
CCAUUUGAGGUGAACCGUATT against RFWD3 | 0.554 (inactive)
CCAUGUGAGUGUAAGCAGUTT against ZNF490 | 0.00954 (inactive)
CAGACUAAACUAUAGCGAUTT against SENP6 | -1.03 (active)
GGAGAGCAAUACAUCAUCATT against GLRX2 | -0.244 (inactive)
GCCCUGCAUUUGCGAUGAATT against ZNF169 | 0 (inactive)
ACUCAGUGGAGGUCACCAATT against EIF3F | -0.0214 (inactive)
GAUACAGUCUACGCAGUUATT against ATPAF1 | 0.393 (inactive)
GAAUAUCGGUUGGAUUAUATT against ITGAV | 1.17 (active)
CCACCAUCCUACAAGCCUUTT against CYP2S1 | -0.196 (inactive)

Sequence | median seed-adjusted z-score
CAGAAGACCUGGUGCCCUATT against SPI1 | 0.384 (inactive)
CGGACCGGCAGAGAACAAATT against PLA2G10 | 1.07 (active)
GGAAUUUCAUGUUCGGAAUTT against PAFAH2 | 0.0216 (inactive)
GGAAAGGAAUGGUCACGAATT against ZNF321 | -0.642 (inactive)
GGAUUAAUCCACGAAUUGATT against EGF | 0.00831 (inactive)
CAUUAUCGAUACUAUGUAATT against PSMD6 | -1.03 (active)
GACUGGAAAUGAUUCGAGATT against RTCD1 | 0.0794 (inactive)
CGAUAAAGACGGAUUCUAATT against MATK | -0.754 (inactive)
CUUAAUUCUUGGUCUAUGATT against SP6 | -0.176 (inactive)
CCAUCUCUUUGGUAGUACUTT against TBC1D23 | 0.0932 (inactive)
CAACUACACUGUCAACUACTT against DTX2 | 0.0597 (inactive)
AGAUCGCUGUCAAAACCCUTT against GFOD1 | 0.923 (inactive)
GGAUAACUUCUCCUUGUCATT against PRM3 | 0.249 (inactive)
GCAAGACCUGGUCAGUAUATT against NOX4 | -0.246 (inactive)
CAACCUACAUGUUUGCUGATT against SCARF1 | -0.324 (inactive)
GCCCUUUACAUACUCUUCATT against IL23R | 0.512 (inactive)
GCUACUCCCUGAUUCAGAATT against SLC2A7 | -0.0337 (inactive)
AAACACCGCUGUUCCGUAATT against MED8 | -1.61 (active)
CUAUGGACAUGUCAAUUGUTT against CCNA2 | 0.136 (inactive)
CAUCACCUGUAGAACCUGATT against PIAS2 | -0.096 (inactive)
CUACCGAUGCUGAAAGACATT against PGM3 | -0.527 (inactive)
